p53 reactivator: qHTS assay for re-activators of p53 using a Luc reporter | H1299 p53-A138V BP100-luciferase reporter, luminescence, 24 h | Potency, µM (doses to about 92.2 µM), for inactives: at the top dose activity change, positive = activation, usual class: activators | hit rate 0.063% among 320,000 | AID 504706, 2011; also: potency is read from the fitted curve at half-maximal effect; % of control where 0% means no effect; nearly all actives have a fitted effect of over 45% in size
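p53-null H1299 cells stably carrying temperature-sensitive p53-A138V and a BP100-luciferase reporter were pinned with compounds (4-point, 1:5 series) and held 24 hrs at 37 deg C. Luminescence was read 10 min after detection reagent.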
Six1-Eya2 blk: qHTS Assay for Inhibitors of the Six1/Eya2 Interaction. hit rate 0.56% among 360,000. AlphaScreen GST-Six1/His-Eya2 binding, biochemical; hits give low values. activity change, % (concentration not given with the values). AID 651725, 2012. Homeobox protein SIX1 (Homo sapiens) + Protein phosphatase EYA2 (Homo sapiens), …; in the data active = activity change below about -65%; inconclusive = mostly about -30% to -63%; also: % is scaled to controls: 0 for no effect and ±100 for the full control effect
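AlphaScreen luminescence read after one hour at 37 °C in darkness. Pin-transferred compounds met GST-Six1 and His-Eya2 protein (5X stock 250 nM/500 nM) plus glutathione donor and Ni-chelate acceptor beads (5X, 50 ug/mL).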
RORgamma inh: qHTS for inhibitors of ROR gamma transcriptional activity | Nuclear receptor ROR-gamma (Mus musculus), P51450 | Drosophila S2 Gal4-RORgamma UAS-luciferase reporter, 20 h | Potency, µM (highest dose often 53.6 µM), for inactives: at the top dose activity change, negative = inhibition, hits mostly inhibitors | hit rate 5.4% among 310,000 | AID 2551, 2010; also: potency is read from the fitted curve at half-maximal effect; % is scaled to controls: 0 for no effect and ±100 for the full control effect; nearly all actives have a fitted effect of over 60% in size
Target sequence (P51450 whole entry, looked up, the tested form may be a part): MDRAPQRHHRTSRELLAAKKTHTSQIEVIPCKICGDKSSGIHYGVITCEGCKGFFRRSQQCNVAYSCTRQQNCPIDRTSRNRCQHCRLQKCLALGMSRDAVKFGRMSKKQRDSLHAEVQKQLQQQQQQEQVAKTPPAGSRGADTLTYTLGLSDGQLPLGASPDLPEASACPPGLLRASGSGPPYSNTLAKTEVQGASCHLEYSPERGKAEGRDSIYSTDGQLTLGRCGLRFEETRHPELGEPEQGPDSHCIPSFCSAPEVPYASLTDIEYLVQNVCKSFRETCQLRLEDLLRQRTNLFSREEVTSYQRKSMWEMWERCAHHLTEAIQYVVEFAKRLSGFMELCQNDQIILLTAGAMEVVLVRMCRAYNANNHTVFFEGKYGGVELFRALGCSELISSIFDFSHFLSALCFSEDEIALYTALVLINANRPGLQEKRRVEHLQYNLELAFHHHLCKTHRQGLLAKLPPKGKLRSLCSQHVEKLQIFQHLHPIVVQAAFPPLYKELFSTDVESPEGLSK
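Drosophila Schneider cells stably carrying a metallothionein-driven Gal4 DBD–ROR gamma fusion and a UAS-Photinus luciferase reporter were exposed to compound for 1 hr, then induced with copper sulfate (700 uM final) for 20 hr at ambient temperature before luminescence reading.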
VP16 counter: VP16 counterscreen qHTS for inhibitors of ROR gamma transcriptional activity. Drosophila S2 Gal4-VP16 UAS-luciferase, luminescence, 20 h. Potency, µM (series often up to 53.6 µM), without a hit: at the top dose activity, negative = inhibition, actives largely listed as inhibitors. hit rate 3.5% among 310,000;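 also: Gal4-VP16 expression switched on by copper sulfate through the metallothionein promoter; potency is read from the fitted curve at half-maximal effect; % is scaled to controls: 0 for no effect and ±100 for the full control effect; nearly all actives have a fitted effect of over 50% in size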
CtBP-E1A blk: qHTS Assay for Inhibitors of the CtBP/E1A Interaction; AlphaScreen GST-E1A/His-CtBP binding, 1536-well; hits give low values; hit rate 0.49% among 340,000; CtBP / adenovirus E1A interaction (AlphaScreen); activity change, % (test concentration not listed); in the data active = activity change below about -65%; inconclusive = mostly about -30% to -63%; also: % is scaled to controls: 0 for no effect and ±100 for the full control effect
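In 5 uL wells, 23 nL compound meets equimolar GST-E1A and His-CtBP (5X stock 125 nM each) for 2 h, 37 °C. Beads (5X, 50 ug/mL) then 1 h, 37 °C, dark.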
An asterisk follows results filed as active; ? = inconclusive; . = no result given; [ ] = another dose, or the depositor's remark. Sampled rows, rich in hits. Any-hit rate of the full collection: about 5.4%. Unless noted, calls follow the shape of the dose curve; as a rule, active = well fitted curve in the direction sought with a large enough effect; inconclusive = small, poorly fitted or top-dose-only effect, or another doubt; inactive = no such curve, though single readings can be large; an effect the other way counts as inactive or inconclusive.

SMILES | p53 reactivator | Six1-Eya2 blk | RORgamma inh | VP16 counter | CtBP-E1A blk
C=CCn1c(C)cc(C(=O)Cn2nc(C(=O)O)c3ccccc3c2=O)c1C | -5% | -19 | 16µM* | ? | -5
CC(C)NC(=O)CC(=O)NN=C1CCCCC1 | 0% | -1 | 24% | -3% | 0
CCCNC(=O)C1(C)CCN(C(=O)c2ccc3snnc3c2)C1 (configuration not stated) | . | 4 | . | . | 3
COc1ccccc1OCCNC(=O)Cc1ccc(Cl)c(Cl)c1 | -5% | 5 | 36% | -1% | -10
Cc1cc(F)ccc1NC(=S)NC1CCCC1 | 0% | -3 | 6.3µM* | 10µM* | 4
COc1cc(/C=N/NC(=O)CCN2CCN(c3ccccc3)CC2)cc(OC)c1OC | -10% | -82* | 23% | 10% | -80*
Cc1ccc(-c2nc3ncccc3o2)cc1NC(=O)c1ccc2c(c1)OCO2 | . | -7 | . | . | -1
COc1ccc(/C=N\NC(=O)CCc2c(C)n[nH]c2C)c(OC)c1OC | -3% | -1 | -4% | -10% | -5
O=C(Oc1ccc(C(=S)N2CCOCC2)cc1)c1ccc([N+](=O)[O-])cc1 | ? | -83* | 7% | 2% | .
C=CCOC(=O)C1=C(C)NC(SCC(=O)Nc2nccs2)=C(C#N)C1c1ccc(Cl)cc1 (configuration not stated) | -11% | 2 | 11µM* | ? | 4
CC(C)=CCC/C(C)=C/CO/N=C1/C[C@@H](O)[C@@H](O)[C@@H]2[C@@H]3C(=O)N(Cc4ccccc4)C(=O)[C@H]3CC[C@@H]12 | . | . | -6%[10 µM] | -2%[10 µM] | .
Cc1c(Cl)cccc1NC(=S)NC(=O)CCN1C(=O)c2ccccc2C1=O | 10% | 2 | 16µM* | ? | -7
CN(N)c1nc(-c2ccccc2)cc(-c2ccccc2)n1 | -1% | 11 | 13µM* | ? | -3
COc1cccc(-c2cn(-c3cccc(C(F)(F)F)c3)c(=S)[nH]2)c1 | 4% | -6 | 3.2µM* | ? | 0
Cc1ccc(NC(=O)c2nc[nH]c2C(=O)N[C@@H](C)c2ccccc2)cc1 | 5% | -6 | 1.1µM* | 3.2µM* | -6
Cc1c(CCOC(=O)C23CC4(C)CC(C)(CC(C)(C4)C2)C3)sc[n+]1CC(=O)c1ccccc1 | -11% | -1 | 12% | -12% | -2
Cc1ccc(NC(=S)N/N=C/c2ccc(Cl)c([N+](=O)[O-])c2)cc1 | 11% | -2 | 18µM* | ? | -11
NNc1nc2sc3c(c2c(=O)[nH]1)CCc1ccccc1-3 | -11% | -5 | 16µM* | 18µM* | -14
O=C(NCc1ccccc1)c1c[nH]c2ccccc2c1=O | -1% | 7 | 20% | 4% | .
CCNC(=S)N/N=C(\C)c1ccco1 | 4% | 3 | 4µM* | 13µM* | -11
COCc1ccc(C(=O)NC2CCCc3c2cnn3-c2ccc(C)c(C)c2)o1 (configuration not stated) | 18% | -3 | ? | 11µM* | -4
CC(C)CN1C(=O)/C(=C/c2cccs2)NC1=S | 20% | -8 | 5µM* | 7.1µM* | -8
CCCC(C)C(=O)Nc1cc(S(=O)(=O)N2CCCCC2)ccc1N1CCOCC1 (configuration not stated) | -6% | 0 | . | . | -1
Cc1cc(=O)oc2cc(OCC(=O)c3ccccc3)ccc12 | 7% | 6 | 2% | -16% | 8
Cc1ccc2nc(N3C(=O)CNC3=S)sc2c1 | 5% | ? | 1µM* | 3.5µM* | ?
SMILES | p53 reactivator | Six1-Eya2 blk | RORgamma inh | VP16 counter | CtBP-E1A blk
C=CCN(CC=C)Cc1nc(N)nc(Nc2ccccc2C)n1 | -2% | 6 | 13µM* | -8% | -2
COc1cccc(Cn2c(=O)c(-c3ccccc3)nc3cnc(N4CCNCC4)nc32)c1 | . | . | -16% | 7% | .
O=C(NCCNCc1ccccn1)c1ccco1 | -1% | ? | 9% | -5% | ?
O=C(CCC(=O)Nc1ccccc1Cl)NNC(=S)Nc1ccccc1C(F)(F)F | 0% | -1 | 7.9µM* | ? | 2
O=C(CN1C(=O)NC2(CCOc3ccccc32)C1=O)c1ccc(Br)cc1 (configuration not stated) | -7% | -4 | -6% | 3% | -13
Cc1cc(C)n2nc(-c3ccc(Cl)cc3)cc2n1 | ? | 7 | 3% | 5% | .
CC(=O)c1ccc(OCCCC(=O)N2CCN(S(=O)(=O)c3ccc(C(C)C)cc3)CC2)cc1 | -11% | -6 | . | . | 2
CC(=O)c1cn(CC(=O)Nc2cccc(C)c2C)c2ccccc12 | -2% | 3 | ? | 13µM* | -3
OC[C@H](O)[C@H](O)[C@@H](O)[C@@H](O)[C@@H]1SC(c2ccccc2)=NN1c1ccccc1 | 6% | -4 | 8.9µM* | -25% | -3
CCOC(=O)/C(=N/Nc1ccccc1)Sc1nnnn1-c1ccc(C)cc1 | -11% | 11 | ? | -7% | -5
COCCNC(=S)NN=C1CCCCCC1 | -1% | 3 | 2µM* | 6.3µM* | 0
COc1ccc(CNc2ncncc2-c2ccc3c(c2)OCO3)c(OC)c1 | . | . | 28% | -3% | .
O=C(COC(=O)c1ccccc1Nc1ccc(SC(F)F)cc1)NCc1ccco1 | 21% | 5 | ? | -3% | 4
O=C(c1ccc(S(=O)(=O)c2cccc(Cl)c2)c([N+](=O)[O-])c1)N1CCN(Cc2ccccc2)CC1 | -13% | 0 | ? | 25µM* | 2
Cc1cnn(C(=S)NCc2ccc(Cl)cc2)c1 | 0% | 2 | 6.3µM* | 7.1µM* | 16
CCOC(=O)c1nnn(-c2ccc([N+](=O)[O-])cc2[N+](=O)[O-])c1C | -4% | -6 | 7.1µM* | ? | -66*
CCOC(=O)N1N=C(C)CC1(O)c1ccccc1 (configuration not stated) | -2% | 6 | 16% | 3% | 1
COc1ccc(Cl)cc1NC(=S)N1CCCCCC1 | 9% | 10 | ? | -30% | 6
O=C(COc1ccccc1)Nc1cccc(-c2nc3cc4ccccc4cc3[nH]2)c1 | 26% | 7 | 1µM* | 2µM* | 12
O=C(O)c1ccc(N/N=C/c2cc(Br)cs2)cc1 | -7% | -17 | 6.3µM* | 1µM* | -16
COc1ccc(S(=O)(=O)Nc2ccc(Cc3ccncc3)cc2)cc1OC | 5% | 4 | ? | 7.9µM* | -10

Compound activity (PubChem)
